Test results reported in the antibiotic and cytotoxicity screens of Wong et al. (2023).
In all, about 39,000 compounds went through this assay and about 3,300 (8.5%) were called active. Only a selection was taken, and actives are over-represented in it overall.

tested on: HepG2; assay: cytotoxicity call (relative viability < 0.9); details: 10 µM

SMILES | cytotoxicity call
C[C@H](CO)N1C[C@H](C)[C@H](CN(C)C(=O)Nc2ccc(-c3ccccc3)cc2)OCc2ccccc2-c2ccccc2C1=O | inactive
Cc1noc(C)c1NC(=O)Nc1cccc2c1O[C@H](CN(C)C(=O)NC(C)C)[C@H](C)CN([C@@H](C)CO)C2=O | inactive
C[C@@H]1CCCCO[C@H](CN(C)C(=O)C2CCCCC2)[C@H](C)CN([C@@H](C)CO)C(=O)c2cc(NC(=O)Nc3ccc4c(c3)OCO4)ccc2O1 | inactive
CC(C)NC(=O)N(C)C[C@@H]1OCCCC[C@H](C)Oc2ccc(NS(C)(=O)=O)cc2C(=O)N([C@@H](C)CO)C[C@@H]1C | inactive
C=CCOC(=O)[C@H]1[C@@H]2C(=O)O[C@@H](c3ccccc3)[C@@H](c3ccccc3)N2[C@@H](c2ccc(OCCOC(=O)[C@@H]3C[C@@H]4C(=O)N[C@@H](CC(C)C)C(=O)N4[C@@H]3c3cccc(OCCO)c3)cc2)[C@]12C(=O)Nc1ccccc12 | inactive
C[C@@H]1CCCCO[C@H](CN(C)Cc2ccc(C(=O)O)cc2)[C@@H](C)CN([C@H](C)CO)C(=O)c2cc(NC(=O)C3CCCCC3)ccc2O1 | inactive
C[C@@H]1CCCCO[C@@H](CN(C)S(C)(=O)=O)[C@@H](C)CN([C@H](C)CO)C(=O)c2cc(NS(=O)(=O)c3ccc(F)cc3)ccc2O1 | inactive
C[C@H](CO)N1C[C@H](C)[C@@H](CN(C)Cc2ccc(O)cc2)OCc2ccccc2-c2c(n(C)c3ccccc23)C1=O | inactive
CCCC#Cc1ccc2c(c1)O[C@@H](CN(C)S(=O)(=O)c1cccc(OC)c1)[C@@H](C)CN([C@H](C)CO)S2(=O)=O | inactive
Cc1c(-c2ccccc2)n(C[C@@H](O)CN)c2ccccc12 | active
O=C(C[C@@H]1CC[C@H]2[C@@H](COC[C@H](O)CN2C(=O)Nc2ccc(Cl)cc2)O1)NCCc1ccncc1 | inactive
O=C(Cc1ccncc1)Nc1ccc2c(c1)[C@@H]1C[C@H](CC(=O)N3CCc4ccccc4C3)O[C@H](CO)[C@@H]1O2 | inactive
CCc1oc(CC[C@@H](CO)NC(=O)NCCn2cc(C3(O)CCCCC3)nn2)c(C(=O)OC)c1C(=O)OC | inactive
COCC(=O)N1C[C@H](C)[C@H](OC)CN(C)C(=O)c2cc(NC(=O)c3ccc(OC)cc3)ccc2OC[C@@H]1C | inactive
C[C@@H]1CN([C@H](C)CO)C(=O)CCCn2cc(nn2)CO[C@@H]1CN(C)C(=O)Nc1ccccc1C(F)(F)F | active
COc1ccc(NC(=O)Nc2ccc3c(c2)C(=O)N([C@H](C)CO)C[C@H](C)[C@H](CN(C)Cc2ccc(C(F)(F)F)cc2)OCCCC[C@H](C)O3)cc1 | inactive
C[C@H]1CCCCO[C@@H](CN(C)C(=O)NC2CCCCC2)[C@@H](C)CN([C@@H](C)CO)C(=O)c2cc(NS(=O)(=O)c3ccc(Cl)cc3)ccc2O1 | inactive
C[C@@H]1CN([C@H](C)CO)C(=O)Cc2cc(NC(=O)C3CCCCC3)ccc2O[C@H]1CN(C)Cc1ccc(Cl)c(Cl)c1 | inactive
C[C@@H]1CCCCO[C@@H](CN(C)C(=O)Nc2ccccc2)[C@H](C)CN([C@@H](C)CO)C(=O)c2cc(NS(=O)(=O)c3ccccc3)ccc2O1 | inactive
C[C@H](NC(=O)C[C@H]1C[C@@H]2c3cc(NC(=O)Nc4ccc(C(F)(F)F)cc4)ccc3O[C@@H]2[C@H](CO)O1)c1ccccc1 | inactive
COC(=O)CNC(=O)c1ccc(F)cc1 | inactive
COc1ccc(S(=O)(=O)N(C)C[C@H]2OCCCC[C@@H](C)Oc3ccc(NC(=O)Nc4c(C)noc4C)cc3C(=O)N([C@H](C)CO)C[C@@H]2C)cc1 | inactive
CCN(CC)CCN(Cc1ccc(-c2ccc(C(F)(F)F)cc2)cc1)C(=O)Cn1c(SCc2ccc(F)cc2)nc(=O)c2c1CCC2 | active
CC(C)(C)S(=O)N1Cc2cc(C(=O)NCc3ccc4c(c3)OCO4)nc(-c3cccc(C#CCC4CCCC4)c3)c2[C@@H]1CCO (stereo partly drawn) | inactive

SMILES | cytotoxicity call
C[C@@H]1CN([C@H](C)CO)C(=O)c2cc(NC(=O)Nc3ccc(C(F)(F)F)cc3)ccc2O[C@@H]1CN(C)CC1CCCCC1 | active
COc1ccc(S(=O)(=O)Nc2ccc3c(c2)CC(=O)N([C@@H](C)CO)C[C@@H](C)[C@@H](CN(C)Cc2ccc(Oc4ccccc4)cc2)O3)cc1 | inactive
COCc1cn(CC[C@@H]2CC[C@H](NC(=O)CCN3CCCCC3)[C@@H](CO)O2)nn1 | inactive
C[C@H]1CCCCO[C@H](CN(C)Cc2ccc(C(F)(F)F)cc2)[C@@H](C)CN([C@@H](C)CO)C(=O)c2cc(NS(=O)(=O)c3cccs3)ccc2O1 | inactive
C[C@@H]1CN([C@@H](C)CO)C(=O)c2cc(NC(=O)CCN3CCOCC3)ccc2O[C@H]1CN(C)CC1CCCCC1 | inactive
COc1ccc(CN(C)C[C@@H]2OCCCC[C@@H](C)Oc3ccc(NC(=O)Nc4ccc(OC)cc4)cc3C(=O)N([C@@H](C)CO)C[C@@H]2C)cc1 | active
COc1ccccc1NC(=O)N(C)C[C@H]1Oc2cc(Br)ccc2S(=O)(=O)N([C@@H](C)CO)C[C@H]1C | inactive
C[C@@H]1CN([C@H](C)CO)C(=O)c2cc(NC(=O)Nc3ccc4c(c3)OCO4)ccc2O[C@@H](C)CCCCO[C@H]1CN(C)Cc1ccc(C(F)(F)F)cc1 | active
C[C@H]1CCCCO[C@H](CN(C)Cc2ccc3c(c2)OCO3)[C@@H](C)CN([C@@H](C)CO)C(=O)c2cc(NS(=O)(=O)c3ccccc3)ccc2O1 | inactive
CN(C)CCCNC(=O)C[C@@H]1CC[C@@H]2[C@H](COC[C@@H](O)CN2S(=O)(=O)c2ccc(Cl)cc2)O1 | inactive
CN1CCN(CCCN2c3ccccc3Sc3ccc(C(F)(F)F)cc32)CC1.Cl.Cl | active
C[C@](N)(Cc1ccc(O)cc1)C(=O)O | inactive
O=C(C[C@@H]1C[C@@H]2c3cc(NC(=O)NC4CCCC4)ccc3O[C@@H]2[C@@H](CO)O1)NCc1ccc(-c2ccccc2)cc1 | inactive
O=C1OC(CN2CCOCC2)CN1N=Cc1ccc([N+](=O)[O-])o1 (stereo not drawn) | active
O=C(C[C@@H]1CC[C@H]2[C@@H](COC[C@@H](O)CN2S(=O)(=O)c2cccc(Cl)c2)O1)NC1Cc2ccccc2C1 | inactive
O=C(C[C@@H]1CC[C@H]2[C@@H](COC[C@@H](O)CN2S(=O)(=O)c2ccc(F)cc2)O1)NCc1ccc(Cl)c(Cl)c1 | inactive
C[C@@H]1CCCCO[C@@H](CN(C)Cc2ccccc2)[C@H](C)CN([C@@H](C)CO)C(=O)c2cc(NS(=O)(=O)c3ccc(F)cc3)ccc2O1 | inactive
Cc1noc(C)c1S(=O)(=O)Nc1ccc2c(c1)C(=O)N([C@@H](C)CO)C[C@@H](C)[C@H](CN(C)Cc1ccc(C(F)(F)F)cc1)OCCCC[C@@H](C)O2 | inactive
C[C@@H]1CN([C@@H](C)CO)S(=O)(=O)c2ccc(C#Cc3ccncc3)cc2O[C@H]1CN(C)C(=O)C1CCOCC1 | active
COc1ccccc1O | inactive
C[C@H](CO)N1C[C@H](C)[C@H](CN(C)S(=O)(=O)c2cn(C)cn2)Oc2ccc(NS(=O)(=O)c3ccccc3)cc2C1=O | inactive
C=CCOC(=O)[C@@H]1[C@@H]2C=C[C@@]3(O2)[C@@H]1C(=O)N(CCCCCCO)[C@H]3C(=O)N(CC=C)Cc1ccccc1 | active
NC(=O)Cn1c(=O)c2ccccc2n(CC(N)=O)c1=O | inactive
C[C@H]1CN([C@@H](C)CO)C(=O)c2cc(NC(=O)Nc3cccc4ccccc34)ccc2O[C@H]1CN(C)C(=O)Nc1cccc2ccccc12 | inactive
